# Hits are enriched below; roughly 5.7% of the tested compounds scored in any of these assays.
# KB-V1 cytotox – kills drug-selected multidrug resistant KB-V1 cells; Potency, µM (highest dose often 46.1 µM), hits mostly cytotoxic; 400,000 compounds, 3.4% hits; KB-V1 MDR cells viability, CellTiter-Glo, 72 h; note: potency is the fitted concentration of half-maximal effect; nearly all actives have a fitted effect of over 60% in size
#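 Cytotoxicity toward P-gp-expressing KB-V1 cells was determined as loss of CellTiter-Glo luminescence after 72 h at 37 degrees C. Compounds were tested in quantitative HTS format across a concentration range, with curves fitted to normalized data.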
# Giardia killer – Giardia lamblia killing; Giardia lamblia trophozoite viability; activity change, % at 7.66 µM, hits read low; 340,000 compounds, 0.15% hits; AID 540267; in the data active = activity change below about -80%; inconclusive = between about -30% and that limit;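 note: parasites exposed to compound for two days anaerobically before the ATP read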
#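 Anaerobic 48 hrs incubation at 37 deg C of 100 trophozoites/well with test compounds; ATPLite 1-Step luminescence, 15-30 min RT, reports cellular ATP as viability.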
# KB-3-1 tox – kills parental KB-3-1 adenocarcinoma cells. KB-3-1 viability, CellTiter-Glo ATP luminescence, 72 h. Potency, µM (doses to about 46.1 µM), most hits filed as cytotoxic. 400,000 compounds, 1.4% hits; note: potency is the fitted concentration of half-maximal effect; nearly all actives have a fitted effect of over 60% in size
#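 Using CellTiter-Glo luminescence, growth of non-resistant KB-3-1 adenocarcinoma cells is assessed 72 h after pin-tool compound addition at 37 °C. Normalized responses across the concentration series yield fitted curves.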
# A549 viability – kills or reduces viability of A549 cells in Nrf2 counter-screen. A549 ARE-Fluc cells, CellTiter-Fluor viability, 18-24 h. Potency, µM (titrated, usually from 46 µM), for inactives: at the highest dose activity change, negative = cytotoxicity, hits mostly inhibitors. 390,000 compounds, 0.16% hits. AID 504648; note: potency is the fitted concentration of half-maximal effect
#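 A549 ARE-Fluc cells in 5% FBS OPTI-MEM, 5000 cells/well, rested 2 h then exposed to compounds in concentration-response for 18-24 h at 37 °C. Viability by CellTiter-Fluor fluorescence (Ex 405/Em 525) after 30 min; luciferase luminescence (BugLite, 15 min, RT) read afterwards.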
# Nrf2 block – Nrf2 pathway inhibition. A549 ARE-Fluc reporter, luciferase luminescence, 18-24 h. Potency, µM (highest dose often 46 µM), without a hit: top-dose activity change, negative = inhibition, hits mostly inhibitors. 360,000 compounds, 2.1% hits. AID 504444; note: potency is the fitted concentration of half-maximal effect; nearly all actives have a fitted effect of over 60% in size
#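 A549 ARE_Fluc cells (5000/well, 5% FBS OPTI-MEM) pre-incubated 2 h, then treated with compounds 18-24 h at 37C/5% CO2 in concentration-response. CellTiter-Fluor viability read first; BugLite luciferase luminescence after 15 min at room temperature gives Nrf2 activity.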
# PI4K2A block – PI4K2A (human) kinase inhibition | purified PI4K2A, ADP-Glo luminescence, 1 h; stronger effect = lower value | Q9BTU6 | 420,000 compounds, 0.13% hits | activity change, negative = inhibition, % at 76.9 µM; in the data active = activity change below about -50%; inconclusive = mostly about -30% to -49%;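 note: -100% = wells without enzyme as full effect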
# Target sequence (Q9BTU6 whole entry, looked up): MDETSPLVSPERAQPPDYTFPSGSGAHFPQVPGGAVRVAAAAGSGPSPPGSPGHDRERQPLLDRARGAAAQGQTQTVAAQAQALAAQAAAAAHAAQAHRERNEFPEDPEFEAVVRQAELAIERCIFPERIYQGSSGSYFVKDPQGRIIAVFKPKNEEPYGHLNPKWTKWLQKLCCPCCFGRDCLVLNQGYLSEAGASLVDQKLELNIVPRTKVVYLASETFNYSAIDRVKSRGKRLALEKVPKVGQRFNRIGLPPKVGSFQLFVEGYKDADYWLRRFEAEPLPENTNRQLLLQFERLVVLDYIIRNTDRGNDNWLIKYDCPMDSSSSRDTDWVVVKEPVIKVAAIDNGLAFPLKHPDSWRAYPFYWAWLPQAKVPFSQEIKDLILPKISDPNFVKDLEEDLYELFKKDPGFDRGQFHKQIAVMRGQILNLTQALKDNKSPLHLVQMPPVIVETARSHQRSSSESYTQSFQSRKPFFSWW
#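 ADP-Glo luminescence measured ADP generated by PI4K2A enzyme (4 ug/mL before mixing) with 1.2 mM PI substrate (pre-mix) and 300 microM ATP (pre-mix). Tris pH7.5 buffer with MgCl2, Triton X-100; 1 h reaction at ambient temperature.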
# Numbers without * were called inactive; i = inactive; ? = inconclusive; · = no result given. Unless noted, calls come from the whole dose curve; as a rule, active = well fitted curve in the direction sought with a large enough effect; inconclusive = small, poorly fitted or top-dose-only effect, or another doubt; inactive = no such curve, though single readings can be large; an effect the other way counts as inactive or inconclusive. Unless noted, % is set by controls: 0 for no effect and ±100 for the full control effect.
SMILES,KB-V1 cytotox,Giardia killer,KB-3-1 tox,A549 viability,Nrf2 block,PI4K2A block
C[C@@H]1CC=C[C@H]2[C@H]1C(=O)N(Cc1ccccc1)[C@H]2c1ccc2ccccc2c1,i,-21,i,?,21µM*,-1
O=C1CCC[C@H]2C[C@H](NCc3ccccc3Cl)CC[C@]23CCCN13,·,·,·,·,·,-1
Cc1ccc(NS(=O)(=O)c2cccc(F)c2)cc1C,·,·,·,7%,4%,·
O=C(NC(=S)Nc1ccc(N2CCOCC2)cc1)c1ccccc1,i,-4,i,-1%,?,1
CN1CCN(C(=O)CCCN2C(=O)/C(=C/c3ccc(Cl)cc3)SC2=S)CC1,?,-3,?,?,?,3
C=C(C)CNC(=S)N/N=C(\C)c1ccc(-n2ccnc2)cc1,15µM*,13,i,-1%,0%,-2
COc1ccc(-c2nc(N)n(C(=O)c3ccc(C)cc3)n2)cc1,i,-11,i,-6%,10µM*,5
CCCc1ccc(S(=O)(=O)N2CCN(C(C)C(=O)NCc3ccc(OC)cc3)CC2)cc1 (centres undefined),?,-2,i,?,16µM*,4
Cc1ccc(NC(=O)/C=C/c2ccco2)nc1,0.1µM*,8,0.16µM*,-14%,?,-4
COc1cccc(OC)c1C(=O)Nn1c(C2CCC2)nc2ccccc2c1=O,i,6,i,-3%,·,-1
CCOC(=O)/C(=N/Nc1ccc(OC)cc1)N1CCCc2ccccc21,i,14,i,-9%,-12%,3
COc1ccc(-c2cc(-c3nnc(COC(=O)CC4CC5CCC4C5)o3)c3ccccc3n2)cc1OC (centres undefined),9.2µM*,8,?,5%,0%,-8
COC(=O)Nc1sc2c(c1C(N)=O)CCCC2,i,·,i,·,·,·
CCCCN(CC(=O)NCc1ccc(Cl)cc1)S(=O)(=O)c1ccc2c(c1)OCCO2,12µM*,-22,i,-2%,-28%,-2
CCOc1ccc(-n2c(-c3ccc(Cl)cc3)c[n+]3c2SCC3)cc1,i,12,16µM*,3%,-14%,2
Cc1cccc(NC(=O)CSc2nc3ccc(N4C(=O)c5ccccc5C4=O)cc3s2)c1C,i,8,i,?,21µM*,-1
COc1ccc(NS(=O)(=O)c2ccc(NC(=O)c3ccc(CN4CCOCC4)cc3)cc2)cc1,i,0,?,-2%,?,1
O=C(Nc1nc2ccccc2n1Cc1ccc(Cl)cc1)c1ccco1,i,4,i,?,-26%,0
COC(=O)C[C@@H]1CC[C@H]2[C@H](COc3ccc(NC(=O)Nc4cccc(C#N)c4)cc3C(=O)N2C)O1,·,·,·,·,·,1
C=CCNc1nnc(Cc2ccc(C(C)C)cc2)c(=O)[nH]1,i,6,15µM*,0%,2%,0
O=C(Nc1ccn(Cc2c(F)c(F)c(F)c(F)c2F)n1)c1cccc(Cn2cc([N+](=O)[O-])cn2)c1,i,5,i,-19%,18µM*,2
Cc1ccc(S(=O)(=O)Nc2ccc(C(OC(=O)c3ccccc3[N+](=O)[O-])(C(F)(F)F)C(F)(F)F)cc2)cc1,3.7µM*,?,?,?,?,0
COc1ccc(-c2nc3ccccc3n2Cc2ccccc2)cc1COc1ccc(NC(C)=O)cc1,·,·,·,-8%,?,·
Cc1ccccc1NC(=S)NCCc1ccccc1,16µM*,-15,i,13%,7%,-1
CCCc1cc(-c2nc(-c3ccc(Cl)cc3)cs2)ccn1,16µM*,-5,i,24%,14%,3
